# Test results as given in PubChem BioAssay (NCI).
# About 83,000 compounds went through this panel and 20% of them were active in at least one assay; those are over-represented in the sample as a whole.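 48-hour exposure, single concentration, 96-well plates; percent growth endpoint where 0 means no net growth. Active: below 10.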 Unmarked numbers belong to inactive results. Active and inactive are the calls of the source.
# Experiments:
# Assay in all cases: NCI-60 one-dose screen, 48 h (100 = growth as untreated, 0 = no growth, -100 = all killed)
# NCI-H23 lung = details: 10 µM unless noted
# NCI-H226 lung = details: 10 µM unless noted
# NCI-H322M lung = details: 10 µM unless noted
# HOP-62 NSCLC = details: 10 µM unless noted
# NCI-H460 lung = details: 10 µM unless noted
# HOP-92 NSCLC = details: 10 µM
# A549/ATCC NSCLC = details: 10 µM unless noted
# 786-0 renal = details: 10 µM unless noted
# COLO 205 colon = details: 10 µM unless noted
# NCI-H522 lung = details: 10 µM unless noted
SMILES,growth (NCI-H23 lung),growth (NCI-H226 lung),growth (NCI-H322M lung),growth (HOP-62 NSCLC),growth (NCI-H460 lung),growth (HOP-92 NSCLC),growth (A549/ATCC NSCLC),growth (786-0 renal),growth (COLO 205 colon),growth (NCI-H522 lung)
CC1(C)CC[C@]2(C(=O)O)CC[C@]3(C)C(=CC[C@@H]4[C@@]5(C)CC/C(=N\OCCC#N)C(C)(C)[C@@H]5CC[C@]43C)[C@@H]2C1,98%,98%,111%,79.2%,93.7%,123%,93.7%,80.8%,111%,–
C=C(C)[C@@H]1CC[C@]2(COP(=O)(OCC)OCC)CC[C@]3(C)[C@H](CC[C@@H]4[C@@]5(C)CCCNC(C)(C)[C@@H]5CC[C@]43C)[C@@H]12,37.1%,53.8%,84.7%,62.9%,-32.8% (active),41%,36.3%,35.7%,-15.4% (active),–
Oc1[nH]c2ccccc2c1Nn1c(N=N/C=c2/ccc3c(c2)C=NN=3)n[nH]c1=S,89.6%,93.9%,107%,75.6%,110%,76.6%,99.9%,96.7%,30.9%,–
C#C[C@]1(O)CC[C@H]2[C@@H]3CC=C4c5sc(-c6cccc(O)c6)nc5CC[C@]4(C)[C@H]3CC[C@@]21C,-26.8% (active),-29.4% (active),-5.55% (active),-20.8% (active),-52.9% (active),–,-16.2% (active),-57.6% (active),-25.3% (active),3.14% (active)
CC1(C)[C@@H](O)CC[C@]2(C)[C@H]3CC[C@@H]4[C@H]5[C@H](C(=O)/C=C\c6ccccn6)CC[C@]5(O)CC[C@@]4(C)[C@]3(C)CC[C@@H]12,31.7%,16.3%,84.3%,73.6%,15.6%,60.9%,49.7%,32.7%,67.7%,–
CCCn1cnc2c(c1=N)C(c1ccc(F)cc1)c1sc3c(C)cccc3c1O2 (stereo not drawn),25.7%,8.74% (active),49.9%,32%,8.38% (active),33.5%,35.6%,23.5%,52.2%,–
C/C(=N\O)[C@H]1C[C@]23CC[C@]4(C)[C@H](CC[C@@H]5[C@@]6(C)CC/C(=N/O)C(C)(C)[C@@H]6CC[C@]54C)[C@H]2[C@H](C)C1(C)OC3,96.5%,91.9%,114%,88.5%,106%,106%,94.7%,92.1%,116%,–
COc1cc(-c2nn(C(C)(C)C)cc2-c2ccnc(NCCCNS(=O)(=O)c3cccc(F)c3)n2)ccc1Cl,77.7%,69.4%,85.3%,65.4%,77.2%,54.9%,50.7%,69.7%,91.5%,–
COc1ccc(S(=O)(=O)NCCCNc2nccc(-c3cn(C(C)(C)C)nc3-c3ccc(Cl)c(OC)c3)n2)cc1,87.7%,73.6%,82.5%,63.3%,84.9%,69.4%,64.4%,79.7%,105%,–
N#Cc1c(-c2cccs2)cc(-c2cnccn2)nc1SCC(=O)c1ccc(F)cc1,90.6%,89.3%,97.8%,76.4%,103%,76%,86.6%,88.6%,105%,–
N/C(=N\C(N)=N\c1nc2ccccc2s1)c1cccc(F)c1,76.5% [5 µM],90.8% [5 µM],92.6% [5 µM],81.1% [5 µM],88.7% [5 µM],–,75.9% [5 µM],107% [5 µM],106% [5 µM],94.5% [5 µM]
CC(C)(O)c1cncc(-c2ccc3ncnc(NCc4ccccc4)c3c2)c1,71.1%,74.8%,102%,66%,97.6%,72.3%,85%,76.3%,113%,–
NC(=O)c1cccc(-n2ccc3cc(NC(=O)Nc4ccc(N5CCOCC5)c(C(F)(F)F)c4)ccc32)n1,12.3%,-3.89% (active),15.8%,1.56% (active),0.481% (active),-16.5% (active),10.5%,-41.8% (active),-48.3% (active),–
CCc1cccc(NC(=O)CNc2cc(S(=O)(=O)N(C)C)cc(C)c2C)c1,81.4%,77%,105%,73.8%,102%,72%,85.2%,85.2%,111%,–
N/C(=N\C(N)=N\c1nc2ccccc2s1)c1ccc2ccccc2c1,53.2%,62.7%,96.8%,-28% (active),68.1%,88.6%,9.92% (active),87.9%,109%,–
COc1cc(-c2nn(C(C)(C)C)cc2-c2ccnc(NCCCNS(=O)(=O)c3ccc(C)cc3)n2)ccc1Cl,84.1%,70.9%,86%,70.8%,86.7%,70.2%,59.7%,83.2%,107%,–
CC(=O)Nc1cccc(Nc2nc(N[C@H](C)c3ccccc3)c3ccccc3n2)c1,52.3%,82.6%,90.3%,72.6%,41.2%,22%,40.7%,54.9%,44.1%,–
COc1ccc(-n2c(SCc3n[nH]c(=S)o3)nc3ccc(Cl)cc3c2=O)cc1,99%,77.6%,97.6%,97.2%,103%,–,97.7%,94.1%,114%,87.6%
COc1cc(-c2nn(C(C)(C)C)cc2-c2ccnc(NCCCNS(=O)(=O)c3ccc(F)cc3)n2)ccc1Cl,82.3%,72%,87.4%,71.9%,84.2%,70.4%,50.2%,76.3%,96.1%,–
O=C1[C@H]2Cc3c([nH]c4ccccc34)[C@@H](c3ccc(Br)cc3)N2C(=O)CN1C1CCN(CC2CCCCC2)CC1,-81.3% (active),-3.54% (active),16.2%,10.8%,-85.7% (active),-59.4% (active),-77.3% (active),-94.6% (active),-90.6% (active),–
Nc1nc(Nc2ccccc2SSc2ccccc2Nc2nc(N)nc(-c3ccccc3)n2)nc(-c2ccccc2)n1,50.8%,59%,92.4%,17.1%,53.2%,69.7%,3.73% (active),68.2%,115%,–
O=C(Nc1ccc2c(ccn2Cc2ccccn2)c1)c1cnccn1,97%,88.3%,106%,72.7%,105%,91.4%,86.1%,87.6%,120%,–
N#Cc1c(-c2cccs2)cc(-c2cnccn2)nc1SCC(=O)Nc1ccc(Br)cc1,74.8%,81.5%,88.5%,71.3%,70.6%,98.6%,72.3%,80.9%,96.4%,–
C=C(C)[C@@H]1CC[C@]2(COCCCNCCC#N)CC[C@]3(C)[C@H](CC[C@@H]4[C@@]5(C)CC[C@H](OCCCNCCC#N)C(C)(C)[C@@H]5CC[C@]43C)[C@@H]12,33.4%,48.8%,105%,75.6%,41.8%,49.7%,59.2%,59.8%,61.8%,–
CC1(C)[C@@H](O)CC[C@]2(C)[C@H]3CC[C@@H]4[C@H]5[C@H](C(=O)/C=C\c6ccncc6)CC[C@]5(O)CC[C@@]4(C)[C@]3(C)CC[C@@H]12,49.2%,27.8%,93.4%,89.9%,62.9%,91.9%,71.5%,35.3%,91%,–
Cc1c(F)cc(C(N)=O)cc1NCC(=O)Nc1ccc([N+](=O)[O-])cc1,89.2%,82.2%,99.4%,70.6%,99%,75.8%,87.7%,87.5%,105%,–
CNC(=O)c1cc(-n2ccc3cc(NC(=O)Nc4ccc(N5CCOCC5)c(C(F)(F)F)c4)ccc32)ccn1,50.4%,73.6%,75.5%,55.7%,34.3%,56%,36.4%,13.6%,26.4%,–
